# Experimental data from PubChem BioAssay (Tox21).
# Values joined by “and” are separate entries in the source; they are usually repeats but may differ in a detail not shown here. Equal values may be shown once. Values without a mark were called inactive. Inconclusive results are not listed. Entries that show only a call come without a potency. Active and inactive are the calls of the source. Unless noted, calls come from the whole dose curve.
# How the values were obtained:
# [1] = Nuclear factor erythroid 2-related factor 2/antioxidant responsive element (Nrf2/ARE) small molecule agonists: luciferase reporter gene qHTS assay in human keratinocytes (AID 1919969); note: nearly all actives have a fitted effect of over 35% in size; note: potency is the fitted concentration of half-maximal effect
# [2] = biological target: Gonadotropin-releasing hormone receptor (Homo sapiens) (UniProt P30968); assay: Human gonadotropin-releasing hormone receptor (GnRHR) small molecule agonists, calcium flux assay in GnRHR-HEK293 cells (AID 1920063); note: nearly all actives have a fitted effect of over 35% in size
# Procedure, shortened: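 Calcium-dye fluorescence, Ex/Em=480/540, recorded every 1 sec over 3 min after compound addition to GnRHR-HEK293 cells. Cells had been seeded 18 hours earlier and dye-loaded for 1 hour at 37 C. Fifteen concentrations, triplicates.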
# [3] = biological target: KiSS-1 receptor (Homo sapiens) (UniProt Q969F8); assay: Human kisspeptin (KISS1R) small molecule agonists, calcium flux assay in KISS1R-HEK293 cells (AID 1920064; active = well fitted activation curve with a large enough effect in the repeat runs)
# Procedure, shortened: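 Calcium flux read-out: kinetic fluorescence at Ex/Em=480/540, 1 s intervals over 3 min, after pin-tool compound addition to dye-loaded KISS1R-HEK293 cells. Fifteen concentrations, triplicates.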
# [4] = G protein-coupled receptor (GPCR) small molecule agonists, calcium flux assay: HEK293 wild type cell line counter screen (AID 1920065)
# Procedure, shortened: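 Agonist mode; 18 h seeding at 37 C, 1 h dye load at 37 C; compounds pinned from DMSO, ATP as positive control; kinetic fluorescence 480/540 nm, 3 min, 1 s reads; 15 concentrations, triplicate.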
# [5] = p53 small molecule agonists, cell-based qHTS assay with human liver microsomes: qHTS cell viability counter screen (AID 1963579); note: nearly all actives have a fitted effect of over 45% in size
# Procedure, shortened: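 Seed p53RE-bla cells at 4,000 per well; incubate 5 h at 37 C; add compound, human liver microsomes and NADPH; incubate 16 h at 37 C; add CellTiter-Glo; after 30 min at room temperature, read luminescence.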
# [6] = p53 small molecule agonists, cell-based qHTS assay with rat liver microsomes: qHTS cell viability counter screen (AID 1963580); note: nearly all actives have a fitted effect of over 45% in size
# Procedure, shortened: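 Cytotoxicity counter screen: intracellular ATP read by CellTiter-Glo luminescence in the p53 reporter wells. HCT-116 p53RE-bla cells were treated for 16 h at 37 C alongside rat liver microsomes and NADPH, each 0.5 mg/mL final.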
# [7] = p53 small molecule agonists, cell-based qHTS assay: qHTS cell viability counter screen (AID 1963581); note: nearly all actives have a fitted effect of over 45% in size
# Procedure, shortened: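 Cytotoxicity read-out: ATP-based luminescence (CellTiter-Glo, 30 min RT) measured in the same wells as the p53 reporter assay, HCT-116 p53RE-bla cells, 16 h compound exposure at 37 C.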
# [8] = p53 small molecule agonists, cell-based qHTS assay (AID 1963582; active = well fitted activation curve with a large enough effect in the signal ratio in the repeat runs, not every such curve was filed as active; the % refers to the signal ratio)
# Procedure, shortened: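 Fluorescence intensity read-out of a beta-lactamase reporter under a p53 response element. Cells were exposed to DMSO-dissolved compounds for 16 h at 37 C, then developed with FRET substrate for 2 h at RT.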
# [9] = biological target: 5-hydroxytryptamine receptor 2A (Homo sapiens) (UniProt P28223); assay: 5-hydroxytryptamine receptor 2A (HTR2A) small molecule antagonists, cell-based qHTS assay (AID 1963586); note: nearly all actives have a fitted effect of over 45% in size; note: potency is the fitted concentration of half-maximal effect
# Procedure, shortened: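 CHO cells stably expressing human HTR2A were plated for 18 h at 37 C, then loaded with calcium dye for 1 h. Compounds were preincubated 5 min at room temperature before DOI (4 nM solution) was added. Kinetic fluorescence was read for 3 min.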
# [10] = biological target: 5-hydroxytryptamine receptor 2A (Homo sapiens) (UniProt P28223); assay: 5-hydroxytryptamine receptor 2A (HTR2A) small molecule agonists, cell-based qHTS assay (AID 1963587); note: nearly all actives have a fitted effect of over 30% in size
# Procedure, shortened: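 Kinetic calcium-flux fluorescence (2 min, 1 sec intervals) after compound addition in agonist mode. HTR2A-CHO cells were cultured 18 h, then dye-loaded 1 h at 37 C.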
# [11] = biological target: Muscarinic acetylcholine receptor M1 (Homo sapiens) (UniProt P11229); assay: Cholinergic receptor muscarinic 1 (CHRM1) small molecule antagonists, cell-based qHTS assay (AID 1963588); note: nearly all actives have a fitted effect of over 40% in size
# Procedure, shortened: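 Compounds were tested at 15 concentrations in three independent runs. Dye-loaded CHRM1-CHO cells were exposed 5 min at room temperature before stimulation by acetylcholine added at 50nM. Intracellular calcium was read kinetically on FDSS for 3 min.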
# [12] = biological target: Muscarinic acetylcholine receptor M1 (Homo sapiens) (UniProt P11229); assay: Cholinergic receptor muscarinic 1 (CHRM1) small molecule agonists, cell-based qHTS assay (AID 1963589); note: nearly all actives have a fitted effect of over 35% in size
# Procedure, shortened: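 Calcium flux read-out: kinetic fluorescence at 1 sec intervals after pin-tool compound addition to dye-loaded CHRM1-CHO cells (human M1). Agonist mode; 15 concentrations tested in triplicate independent runs.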
# [13] = cAMP Responsive Elements (CRE) small molecule agonists, cell-based qHTS assay (AID 1963590)
# Procedure, shortened: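 Beta-lactamase reporter readout: LiveBLAzer B/G FRET substrate, 2 h at room temperature, added after 3 h compound treatment of CRE-bla HEK 293T cells at 37 C/5% CO2.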
# [14] = cAMP Responsive Elements (CRE) small molecule antagonists, cell-based qHTS assay (AID 1963591; active = well fitted inhibition curve with a large enough effect in the signal ratio in the repeat runs, not every such curve was filed as active; the % refers to the signal ratio; note: potency is the fitted concentration of half-maximal effect)
# Procedure, shortened: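 HEK293T CRE-bla; 18 h preincubation; compound pin-transfer; NKH477 0.25 uM final, 3 h, 37 C; LiveBLAzer FRET substrate 2 h RT.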
# [15] = biological target: Beta-2 adrenergic receptor (Homo sapiens) (UniProt P07550); assay: Adrenergic beta2 receptor (ADRB2) small molecule antagonists, cell-based qHTS assay (AID 1963592); note: series mostly up to about 92 µM; nearly all actives have a fitted effect of over 50% in size
# Procedure, shortened: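 Assay format: CHO-ADRB2 cells, 18-20hr seeding at 37C/5% CO2, then compound plus 1nM isoproterenol agonist mix for 0.5hr RT. Homogeneous time-resolved fluorescence cAMP detection after 1hr, expressed as 665/615 nm ratio.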
# [16] = biological target: Beta-2 adrenergic receptor (Homo sapiens) (UniProt P07550); assay: Adrenergic beta2 receptor (ADRB2) small molecule agonists, cell-based qHTS assay (AID 1963593);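 note: CHO cells stably overexpressing human ADRB2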
# Procedure, shortened: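 CHO cells stably over-expressing ADRB2 were plated overnight at 37C, then dosed with compounds plus a stimulation mix containing 100uM IBMX and 25uM Ro-20-1724 for 0.5hr at room temperature. cAMP was measured by HTRF competition, 1hr.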
# [17] = biological target: D(2) dopamine receptor (Homo sapiens) (UniProt P14416); assay: Dopamine D2 receptor (DRD2) small molecule agonists, cell-based qHTS assay (AID 1963594); note: nearly all actives have a fitted effect of over 35% in size
# Procedure, shortened: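 cAMP accumulation in DRD2-HEK293 cells measured by HTRF after 1 h detection; compounds added 10 min before NKH477 (200nM […]) forskolin-analogue stimulation, 30 min at room temperature, with Ro20-1724 present at 0.1 mM final.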
# [18] = p53 small molecule agonists, cell-based qHTS assay with rat liver microsomes (AID 1963578)
# Procedure, shortened: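 Fluorescence from a beta-lactamase reporter under a p53 response element was measured after cells had been incubated 16 h at 37 C with test compound and rat liver microsomes plus NADPH (0.5 mg/mL final each).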
# [19] = biological target: D(2) dopamine receptor (Homo sapiens) (UniProt P14416); assay: Dopamine D2 receptor (DRD2) small molecule antagonists, cell-based qHTS assay (AID 1963595; active = well fitted inhibition curve with a large enough effect in the signal ratio in the repeat runs, with a control signal flat; the % refers to the signal ratio; note: potency is the fitted concentration of half-maximal effect)
# Procedure, shortened: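 Cells were plated and grown for 24 h at 37 °C. Ro20-1724 (0.1 mM final) went in first, then compound for 10 min. NKH477 (200 nM) with quinpirole (12 nM) followed for 30 min at RT, then HTRF detection reagents for 1 h.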
# Sequence of Beta-2 adrenergic receptor (Homo sapiens) (P07550 whole entry, looked up): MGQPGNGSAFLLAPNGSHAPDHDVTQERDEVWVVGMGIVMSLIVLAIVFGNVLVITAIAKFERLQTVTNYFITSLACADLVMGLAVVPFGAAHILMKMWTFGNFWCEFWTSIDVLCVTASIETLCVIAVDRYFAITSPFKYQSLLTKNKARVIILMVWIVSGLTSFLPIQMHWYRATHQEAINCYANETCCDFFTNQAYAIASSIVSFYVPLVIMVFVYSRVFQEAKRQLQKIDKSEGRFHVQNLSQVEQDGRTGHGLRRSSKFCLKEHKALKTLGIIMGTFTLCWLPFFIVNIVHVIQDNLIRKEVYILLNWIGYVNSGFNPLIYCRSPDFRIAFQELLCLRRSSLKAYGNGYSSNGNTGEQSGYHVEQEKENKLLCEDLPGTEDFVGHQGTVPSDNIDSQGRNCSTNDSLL
# Sequence of Gonadotropin-releasing hormone receptor (Homo sapiens) (P30968 whole entry, looked up): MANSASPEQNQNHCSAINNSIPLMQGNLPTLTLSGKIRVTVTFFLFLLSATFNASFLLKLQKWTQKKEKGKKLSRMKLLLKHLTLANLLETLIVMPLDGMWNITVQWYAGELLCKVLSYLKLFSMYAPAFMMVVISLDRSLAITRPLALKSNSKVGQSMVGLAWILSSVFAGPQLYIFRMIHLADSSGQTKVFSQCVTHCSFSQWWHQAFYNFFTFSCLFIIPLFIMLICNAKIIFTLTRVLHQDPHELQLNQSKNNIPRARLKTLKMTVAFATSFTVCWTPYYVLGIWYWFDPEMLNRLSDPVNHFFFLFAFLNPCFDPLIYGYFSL
# Sequence of 5-hydroxytryptamine receptor 2A (Homo sapiens) (P28223 whole entry, looked up): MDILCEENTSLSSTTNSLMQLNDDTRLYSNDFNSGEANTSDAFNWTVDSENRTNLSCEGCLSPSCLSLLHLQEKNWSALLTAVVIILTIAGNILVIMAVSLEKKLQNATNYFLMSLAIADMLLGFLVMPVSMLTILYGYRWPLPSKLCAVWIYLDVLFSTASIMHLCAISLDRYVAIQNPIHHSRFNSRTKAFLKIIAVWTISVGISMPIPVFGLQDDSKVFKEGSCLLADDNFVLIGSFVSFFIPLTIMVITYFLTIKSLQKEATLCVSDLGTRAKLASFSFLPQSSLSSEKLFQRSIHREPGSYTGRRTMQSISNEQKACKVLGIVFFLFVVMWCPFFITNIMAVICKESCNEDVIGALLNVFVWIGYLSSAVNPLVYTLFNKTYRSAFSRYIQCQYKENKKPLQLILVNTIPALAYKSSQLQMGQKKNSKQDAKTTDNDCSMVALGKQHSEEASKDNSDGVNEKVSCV
# Sequence of Muscarinic acetylcholine receptor M1 (Homo sapiens) (P11229 whole entry, looked up): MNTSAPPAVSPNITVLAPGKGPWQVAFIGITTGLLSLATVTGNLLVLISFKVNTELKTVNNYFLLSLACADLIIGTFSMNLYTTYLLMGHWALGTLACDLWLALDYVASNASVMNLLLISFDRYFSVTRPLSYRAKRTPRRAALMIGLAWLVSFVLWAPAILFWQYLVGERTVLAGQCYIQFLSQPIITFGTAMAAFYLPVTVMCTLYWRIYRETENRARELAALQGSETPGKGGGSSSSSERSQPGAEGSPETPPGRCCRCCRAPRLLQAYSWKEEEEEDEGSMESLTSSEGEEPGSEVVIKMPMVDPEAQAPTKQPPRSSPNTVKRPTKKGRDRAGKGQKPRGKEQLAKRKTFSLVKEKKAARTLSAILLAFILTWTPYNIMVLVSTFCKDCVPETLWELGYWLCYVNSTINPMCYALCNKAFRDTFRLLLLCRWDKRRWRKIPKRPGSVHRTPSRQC
# Sequence of KiSS-1 receptor (Homo sapiens) (Q969F8 whole entry, looked up): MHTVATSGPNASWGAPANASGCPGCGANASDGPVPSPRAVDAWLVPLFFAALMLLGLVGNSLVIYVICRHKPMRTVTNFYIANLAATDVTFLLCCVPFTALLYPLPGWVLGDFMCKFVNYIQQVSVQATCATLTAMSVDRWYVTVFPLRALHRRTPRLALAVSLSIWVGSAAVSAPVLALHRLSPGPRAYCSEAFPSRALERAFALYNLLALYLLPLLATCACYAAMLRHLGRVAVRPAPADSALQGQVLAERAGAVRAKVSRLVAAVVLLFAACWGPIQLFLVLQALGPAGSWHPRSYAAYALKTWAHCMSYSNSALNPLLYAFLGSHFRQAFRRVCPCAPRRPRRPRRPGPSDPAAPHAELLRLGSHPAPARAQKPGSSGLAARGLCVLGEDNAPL
# Sequence of D(2) dopamine receptor (Homo sapiens) (P14416 whole entry, looked up): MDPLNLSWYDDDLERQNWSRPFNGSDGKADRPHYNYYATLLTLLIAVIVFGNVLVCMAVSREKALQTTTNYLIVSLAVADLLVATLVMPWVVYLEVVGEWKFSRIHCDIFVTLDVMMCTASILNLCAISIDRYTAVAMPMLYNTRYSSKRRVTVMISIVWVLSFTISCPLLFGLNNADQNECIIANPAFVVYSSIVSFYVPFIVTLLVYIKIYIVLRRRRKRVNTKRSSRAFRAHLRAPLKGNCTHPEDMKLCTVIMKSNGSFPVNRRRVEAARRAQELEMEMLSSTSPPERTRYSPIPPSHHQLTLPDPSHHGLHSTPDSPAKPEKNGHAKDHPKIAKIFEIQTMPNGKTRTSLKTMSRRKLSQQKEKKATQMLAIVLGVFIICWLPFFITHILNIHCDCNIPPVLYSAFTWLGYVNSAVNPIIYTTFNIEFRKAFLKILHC
compound,measurement,setting,value
Nc1nnc(-c2ccc([N+](=O)[O-])o2)o1,Potency,[1],61.1 µM (active)
same,Potency,[2],inactive
same,Potency,[3],inactive
same,Potency,[4],inactive
same,Potency,[5],inactive
same,Potency,[6],inactive
same,Potency,[7],inactive
same,Potency,[8],inactive
same,Potency,[9],inactive
same,Potency,[10],inactive
same,Potency,[11],inactive
same,Potency,[12],inactive
same,Potency,[13],inactive
same,Potency,[14],inactive
same,Potency,[15],inactive
same,Potency,[16],inactive
same,Potency,[17],inactive
O=[N+]([O-])c1ccc(O/N=C/c2cc(Br)c(O)c(Br)c2)c([N+](=O)[O-])c1,Potency,[1],60.8 µM (active)
same,Potency,[2],inactive
same,Potency,[3],inactive
same,Potency,[4],inactive
same,Potency,[18],inactive
same,Potency,[5],inactive
same,Potency,[9],inactive
same,Potency,[10],inactive
same,Potency,[12],inactive
same,Potency,[15],inactive
same,Potency,[17],inactive
same,Potency,[19],inactive
CC(=O)OC1C2(C)CCC(C2)C1(C)C (stereo not given),Potency,[1],inactive
same,Potency,[2],inactive
same,Potency,[3],inactive
same,Potency,[4],inactive
same,Potency,[5],inactive
same,Potency,[6],inactive
same,Potency,[7],inactive
same,Potency,[9],inactive
same,Potency,[10],inactive
same,Potency,[11],inactive
same,Potency,[12],inactive
same,Potency,[13],inactive
same,Potency,[14],inactive
same,Potency,[15],inactive
same,Potency,[17],inactive
CCCCCCCCCCCCCCCCCBr,"activity, positive = activation",[1],-1.2% [at 19 µM]
same,activity change,[2],"0.321% [at 11.8 µM, active compounds read high]"
same,activation,[3],0.212% [at 15.8 µM]
same,activation,[4],-0.0398% [at 11.8 µM]
same,"activity change, negative = cytotoxicity",[5],5.38% [at 13.5 µM]
same,"activity change, negative = cytotoxicity",[6],0.54% [at 13.5 µM]
same,"activity change, negative = cytotoxicity",[7],3.13% [at 13.5 µM]
same,"activity, negative = inhibition",[9],31.5% [at 12.7 µM]
same,activation,[10],0.832% [at 15.9 µM]
same,"activity, negative = inhibition",[11],7.9% [at 12.6 µM]
same,activation,[12],-0.0212% [at 15.8 µM]
same,activation,[13],-0.0773% [at 19 µM]
same,"activity change, negative = inhibition",[14],-5.99% [at 18.9 µM]
same,activation,[16],8.09% [at 19 µM]
same,activation,[17],-0.0433% [at 19 µM]
same,"activity change, negative = inhibition",[19],0.232% [at 18.9 µM]
O=S(=O)(c1ccc(OCc2ccccc2)cc1)c1ccccc1O,Potency,[1],inactive
same,Potency,[2],inactive
same,Potency,[3],inactive
same,Potency,[4],inactive
same,Potency,[18],inactive
same,Potency,[7],inactive
same,Potency,[9],0.594 µM (active)
same,Potency,[10],inactive
same,Potency,[11],inactive
same,Potency,[12],inactive
same,Potency,[14],inactive
same,Potency,[17],inactive
same,Potency,[19],61.1 µM (active)
c1cc(N(CC2CO2)CC2CO2)ccc1OCC1CO1 (stereo not given),Potency,[1],27.3 µM (active) and 24.3 µM (active)
same,Potency,[2],inactive
same,Potency,[3],inactive
same,Potency,[4],inactive
same,Potency,[5],inactive
same,Potency,[6],inactive
same,Potency,[7],inactive
same,Potency,[9],inactive
same,Potency,[10],inactive
same,Potency,[11],inactive
same,Potency,[12],inactive
same,Potency,[15],inactive
same,Potency,[17],inactive
same,Potency,[19],inactive
CCN(CC)CCOc1ccc2c(c1)C(=O)c1cc(OCCN(CC)CC)ccc1-2,Potency,[1],33.5 µM (active)
same,Potency,[2],inactive
same,Potency,[3],inactive
same,Potency,[4],inactive
same,Potency,[5],inactive
same,Potency,[6],inactive
same,Potency,[7],inactive
same,Potency,[9],inactive
same,Potency,[10],inactive
same,Potency,[11],inactive
same,Potency,[12],inactive
same,Potency,[13],inactive
same,Potency,[14],29.8 µM (active)
